The full ranking holds about 24,000 sequences; the median of “enrichment r” is about 0.99, and the highest 2% start at about 3.7. The sample as a whole holds a higher share of the highest values than the screen did.
T1: UNK ZnF1-3 (human, UniProt Q9C0B0 31-174)
T1 sequence: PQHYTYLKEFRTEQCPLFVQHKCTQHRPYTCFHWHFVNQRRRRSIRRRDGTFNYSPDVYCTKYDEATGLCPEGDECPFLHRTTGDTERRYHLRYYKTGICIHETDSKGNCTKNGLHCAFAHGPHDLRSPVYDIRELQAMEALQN

B1: chr2:48026839:48026840:+_ENSG00000116062_ENST00000540021|hu_hu|hu_hu_hu_mus_False|1_48 (ssRNA)
RNA: GGGAGUUCUACAGUCCGACGAUCAUAGUGAGCCACUAGCGUCCUAAAUCUGGAACAGUGGCGGUCAUCCGAAAACUGGCCGAUGAAAAACUUUCCCAGUGAAGUGUCCACAAAGCAAACACCAUACACACGAGUGUGGCCAGACAACAGAGGAUUGAGCAUCA
B2: chr5:135513207:135513208:+_ENSG00000113658_ENST00000545279|hu_hu|FALSE|FALSE (ssRNA)
RNA: GGGAGUUCUACAGUCCGACGAUCAAUGUAAGCUCACAGUAUCUGUACUCAAAGUUUCUCUAAAAUUAAAACAAGUCCACUAACAAUAUAAUUGAAAAGAAUACUUCUGCAUUAUGAAACAGAAGAUAUGGGGUUCAGAGGGGACAACAGAGGAUUGAGCAUCA
B3: 133975328_133975448_5492_3pUTR_ENSG00000205060_ENST00000378509|human|control|control (ssRNA)
RNA: GGGAGUUCUACAGUCCGACGAUCUCUCCCAUUCCAGCUUGGUACACACUGAACACAUUUGAGGCUUAUGACUGGUUCUUUUACUUACAAAUAUUGUUUAGACACAUUUUCAAAUGUCACACCAAUCAAUAAUAAUAAGGAAUGCAACAGAGGAUUGAGCAUCA
B4: chr11:21040623:21040624:+_ENSMUSG00000020134_ENSMUST00000093290|mus_mus|motif|central (ssRNA)
RNA: GGGAGUUCUACAGUCCGACGAUCAAUGUGCACGGUGCUAGGCUUCACCCCAUUUGCCUUAGGUCUUUUAAACAAAGCAAACCGGCUUUUCCUCCUUCCUCUAUCACCGUUUGGGAGAGAUCCAUUAUAUCCUAAGACAAUGAGCAACAGAGGAUUGAGCAUCA
B5: chr1:109605286:109605287:-_ENSG00000197780_ENST00000461096|hu_mus|hu_hu_hu_mus_True|88_108 (ssRNA)
RNA: GGGAGUUCUACAGUCCGACGAUCAAGAACAAUAACAACAUUCAGUAUACUUAAAUCAUGCAAUUAUCCUUAUUAUAAGCUAAGCAGAAUAAUAAUUUAAUACCGUAAGUGAACUACACACAAAGCCUGAACCGCGAAAAUGGUCAACAGAGGAUUGAGCAUCA
B6: chr8:42881778:42881779:+_ENSG00000168172_ENST00000307602|hu_hu|FALSE|FALSE (ssRNA)
RNA: GGGAGUUCUACAGUCCGACGAUCCUGAAGUUAGGGGCAAUCUGCAGGUUUGUGUUUCAGGAGGCAGGCAAACCAAAGGUAAGAACAUCUUCUGAUUAACUGUAAGAUGGGAUAAUUUUUAUGAAUACAACUUCAGAAAGCAUCCAACAGAGGAUUGAGCAUCA
B7: 243667512_243667632_2619_3pUTR_ENSG00000117020_ENST00000366539|human|control|control (ssRNA)
RNA: GGGAGUUCUACAGUCCGACGAUCUUCUCAUCACUAAAAAAUAAAUACUACUGCAAUAUAAACAAAAUCAUAAAAGGACAUUCAAAGUUUCAACAUCUGAGAAAAAGCUAAUUCACGUAGAACUGAAAGUAAAAAAUUAAAUAACAACAGAGGAUUGAGCAUCA
B8: chr10:115881139:115881140:-_ENSG00000165813_ENST00000369287|hu_hu|FALSE|FALSE (ssRNA)
RNA: GGGAGUUCUACAGUCCGACGAUCAUAAAAAUAUUUUCACCAGGGUAGCAUAUAUAACAACAUUUACAUUAUUAAGGAUUCUAUUUUUUUCUUUUACUGAUAAAUCUUGGUUUAAAUUUGCAUGUAACAAUUUUUAGAAAAUAACAACAGAGGAUUGAGCAUCA
B9: 62642993_62643113_3073_3pUTR_ENSMUSG00000032244_ENSMUST00000034775|mouse|control|control (ssRNA)
RNA: GGGAGUUCUACAGUCCGACGAUCCAUAUGUGUCCUCAUUCCUUUUCAUCUUACACCUAAUUAGGGAGACACCAAUGCCCUAUGGAAAGGCAGUUUCCAAUUUUUAAAGAUACAACACACAAGGACAGGGCUAGAAAAGGACGACAACAGAGGAUUGAGCAUCA
B10: 120959283_120959403_3001_3pUTR_ENSG00000154114_ENST00000422003|human|control|control (ssRNA)
RNA: GGGAGUUCUACAGUCCGACGAUCUGAAGAAUUUACAAGUCACCUAAAAAUUUCAUAAAAAAAUUAAAUUUGUAGGAGGGGUAGAAUUAUGUAACAAAGGUCAAAAGGUCAAAUGCAAUCAGAUAAUAACUGCAUUCUUUGAAACAACAGAGGAUUGAGCAUCA
B11: 58873449_58873569_2464_3pUTR_ENSMUSG00000025092_ENSMUST00000066285|mouse|control|control (ssRNA)
RNA: GGGAGUUCUACAGUCCGACGAUCAUCCAAGAUCAUUUUAAAAGACCUCCAAUGAAUGUUUCCCCCACCCUACCCUGCCCCCGGCACAGAGUGGGCGUCCUAAGCCUUCCCUUUCAGAGCCCUCUUCCAAGCAGGCUGCACCCACAACAGAGGAUUGAGCAUCA
B12: chr7:75932113:75932114:+_ENSG00000106211_ENST00000248553|hu_hu|hu_hu_hu_mus_False|8_18 (ssRNA)
RNA: GGGAGUUCUACAGUCCGACGAUCCUGCGACCACUCAUCGGGCAACCGGGGCACCCCGAAAGCUUGAUCGAAGAGGCGGCUGUGUGCAGGGUACCAGUCCCGGAAUGGUUCCCAGCUGCCCCGCAGGAGCGAGAAGGAGGGCACCAACAGAGGAUUGAGCAUCA
B13: 171752885_171753005_485_CDS_ENSG00000010165_ENST00000361735|human|control|control (ssRNA)
RNA: GGGAGUUCUACAGUCCGACGAUCGGUGGCAUUACAUUCCUUCAUUUGCUUGAUGACAACCUCACUGAUGUCGAUGUUCACUAUAUCCCGAUAGCCCACAUCAUACAGUUGCUCACUCAGUUCUGAGUUGCCACACCCAAUCACCAACAGAGGAUUGAGCAUCA
B14: 59346998_59352246_650_CDS_ENSG00000215114_ENST00000399598|human|control|control (ssRNA)
RNA: GGGAGUUCUACAGUCCGACGAUCAUCCAAAUUCACUUGGCCACCAUGAACAAGGCGCUGAAGCUCCAGGGGAAUCUCUCCUCUCUUAACAGACUCCAGAAAUUGAGCAUUUGUUGGUUCAUUGUAAGGUCUCAAUUCUCCAUCCAACAGAGGAUUGAGCAUCA
B15: 244175_244709_261_3pUTR_ENSG00000185627_ENST00000382671|human|control|control (ssRNA)
RNA: GGGAGUUCUACAGUCCGACGAUCUUACACAGGAUCACUGCCUCAUCACUACUUUUCACCUUCUCACGAGUCUUUUCCAGAAAAGUAAGAGCCACAUUAGGAUCAGUCAUCUGUCUAACUACAUGAAGAAUGAUUUCCACGAGGCAACAGAGGAUUGAGCAUCA

These binders were tested against T1, UNK ZnF1-3 (assay: nsRBNS (natural sequence RNA bind-n-seq); RBNS binding buffer (assumed for nsRBNS): 25 mM Tris pH 7.5, 150 mM KCl, 3 mM MgCl2, 0.01% Triton X-100, 500 ug/ml BSA, 20 U/ml SUPERase-In, 4 C; UNK is unkempt and MSI1 is Musashi-1; names of the RNAs are library labels; protein concentration not given here; high values mean tight binding).

| Binder | binding signal [enrichment R] |
| --- | --- |
| B1 | 1.03 |
| B2 | 1.67 |
| B3 | 1.3 |
| B4 | 0.75 |
| B5 | 0.813 |
| B6 | 3.56 |
| B7 | 5.18 |
| B8 | 3.75 |
| B9 | 1.66 |
| B10 | 4.1 |
| B11 | 5.4 |
| B12 | 1.07 |
| B13 | 0.654 |
| B14 | 1.23 |
| B15 | 1.47 |

From article PMC12136788
